SENP6 inh – SENP6 protease inhibition. Q9GZR1. Recombinant SENP6 catalytic domain, aminoluciferin luminescence. inhibition, % at 10 µM. actives 1.8% (n = 330,000). AID 2599;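 active means inhibition above about 50% at the single tested dose, limit read from the data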;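 further: plate controls were DMSO wells with enzyme for no effect and DMSO wells lacking enzyme for full effect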
SENP7 block – blocks the human protease SENP7 | actives 1.5% (n = 330,000) | inhibition, % at 5 µM | AID 434973 | Q9BQF6 | recombinant SENP7, Z-RLRGG-aminoluciferin luminescence, 40 min;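 active means inhibition above about 50% at the single test dose, limit read from the data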;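 further: plate controls were DMSO with enzyme for no effect and no enzyme buffer wells for full effect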
Target sequence (Q9BQF6 706-1050 limits assumed): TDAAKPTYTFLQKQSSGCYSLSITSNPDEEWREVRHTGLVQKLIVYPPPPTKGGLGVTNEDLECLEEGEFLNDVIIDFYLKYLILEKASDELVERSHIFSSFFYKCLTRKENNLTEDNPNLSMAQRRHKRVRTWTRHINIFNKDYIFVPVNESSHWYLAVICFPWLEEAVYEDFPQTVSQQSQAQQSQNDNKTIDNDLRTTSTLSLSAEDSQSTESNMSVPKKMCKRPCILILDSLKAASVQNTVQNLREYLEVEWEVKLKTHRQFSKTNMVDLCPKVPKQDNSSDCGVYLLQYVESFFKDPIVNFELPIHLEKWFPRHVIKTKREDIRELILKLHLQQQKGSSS
SENP8 block-1 – inhibitors of human SENP8 protease. Q96LD8. purified SENP8, Z-RLRGG-aminoluciferin cleavage, luminescence. inhibition, % at 10 µM. actives 1.2% (n = 330,000). AID 2540; in the data active means inhibition above about 50%
Target sequence (Q96LD8 whole entry, looked up): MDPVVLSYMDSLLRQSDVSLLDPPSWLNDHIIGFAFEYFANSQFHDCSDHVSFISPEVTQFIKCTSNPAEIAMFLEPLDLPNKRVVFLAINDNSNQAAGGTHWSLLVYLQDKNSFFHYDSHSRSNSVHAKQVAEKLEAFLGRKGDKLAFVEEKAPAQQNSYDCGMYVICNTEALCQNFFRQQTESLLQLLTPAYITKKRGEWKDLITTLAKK
AHR activator – activators of human aryl hydrocarbon receptor. P35869. AHR-responsive luciferase reporter cells, luminescence. activation, % at 5 µM. actives 2.5% (n = 320,000). AID 2796; in the data active means activation above about 47%;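 further: 0% = vehicle wells and 100% = reference agonist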
SENP8 block-2 – SENP8 (human) protease inhibition; recombinant SENP8, Nedd8 substrate fluorescence; Q96LD8; inhibition, % at 20 µM; actives 0.64% (n = 360,000); in the data active means inhibition mostly above about 40%, no sharp cut-off; inactive means mostly below about 27%
EBI2 antag – blocks human EBI2 receptor beta-arrestin signaling; P32249; EBI2 beta-arrestin recruitment, luminescence, 7a,25-OHC stimulated; inhibition, % at 5 µM; actives 0.81% (n = 360,000); AID 651636; in the data active means inhibition above about 38%;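 further: enzyme fragment complementation signal reports receptor beta-arrestin coupling in cells; 0% = agonist plus DMSO wells and 100% = wells without agonist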
SENP8 conf-1 – confirmation of human SENP8 protease inhibitors; AID 488912; actives 40% (n = 6,200); Recombinant SENP8, Z-RLRGG-aminoluciferin luminescence, 60 min; shares compounds with SENP7 block; inhibition, % at 12.5 µM;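 active means mean inhibition across replicates above about 50%, limit read from the data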
SENP6 confirm – human SENP6 inhibition, confirmed | shares compounds with SENP7 block | recombinant SENP6, Z-RLRGG-aminoluciferin luminescence | inhibition, % at 12.5 µM | actives 58% (n = 6,200) | AID 488915
SENP7 conf – human SENP7 inhibition, confirmed | actives 69% (n = 6,200) | inhibition, % at 12.5 µM | recombinant SENP7, Z-RLRGG-aminoluciferin luminescence, 40 min | shares compounds with SENP7 block | AID 488917
Casp3 SENP sel – inhibits human caspase-3 in SENP selectivity test; shares compounds with SENP7 block; inhibition, % at 12.5 µM; actives 60% (n = 6,200); AID 488918; purified caspase-3, Z-DEVD-aminoluciferin luminescence, 60 min;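 active means mean inhibition above about 50%, limit read from the data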;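 further: plate controls were enzyme with DMSO for no effect and wells without caspase-3 for full effect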
Luc interf – luminescence interference (SENP counter-screen); shares compounds with SENP7 block; Pre-incubated SENP8/Z-RLRGG-aminoluciferin, luciferase luminescence interference; inhibition, % at 12.5 µM; actives 39% (n = 6,200); AID 488919;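 active means mean inhibition above about 50% when retested at one dose, limit read from the data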;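 further: plate controls were DMSO wells with completed reaction for no effect and substrate without enzyme for full effect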
SENP8 conf-2 – confirmation of human SENP8 protease inhibitors. shares compounds with SENP8 block-2. purified SENP8, Nedd8-AMC/pro-Nedd8 cleavage fluorescence, 30 min. inhibition, % at 25 µM. actives 15% (n = 1,400). AID 624319; in the data active means inhibition mostly above about 39%, no sharp cut-off; inactive means mostly below about 34%
EBI2 antag conf – confirmation of human EBI2 receptor antagonists | AID 651997 | actives 29% (n = 2,400) | inhibition, % at 5 µM | shares compounds with EBI2 antag | EBI2 beta-arrestin luminescence, 7a,25-OHC antagonism;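 active means inhibition of at least 50%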
EBI2 ag – activates EBI2, counter-screen for EBI2 antagonists. shares compounds with EBI2 antag. EBI2-expressing cells, agonist mode, luminescence, 60 min; 0% vehicle, 100% 7α,25-dihydroxycholesterol control. activation, % at 5 µM. 2,400 tested, under 10 active. AID 652000;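 active means activation of at least 50%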
bGal counter – inhibits E. coli beta-galactosidase, counter-screen for EBI2 antagonists; shares compounds with EBI2 antag; purified beta-galactosidase, luminescent Galacton Star, 15 min; actives 1% (n = 2,400); inhibition, % at 5 µM;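 active means replicate-average signal at least 3 plate SD below neutral wells, shown as high inhibition, flagging enzyme-inhibiting false positives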;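 further: 0% = DMSO wells with enzyme and 100% = wells lacking enzyme; higher means stronger loss of beta-gal luminescence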
Starred values were filed as active, the others as inactive; . = no result given. Hits are enriched below; roughly 5% of the tested compounds scored in any of these assays.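 How the source made its calls, unless noted: active means mean inhibition above about 50% in the one-dose retest (limit read from the data); inactive means the rest.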

SMILES	SENP6 inh	SENP7 block	SENP8 block-1	AHR activator	SENP8 block-2	EBI2 antag	SENP8 conf-1	SENP6 confirm	SENP7 conf	Casp3 SENP sel	Luc interf	others
COc1cc(NC(=O)c2ccc(F)cc2)c(OC)cc1NC(=O)CN1CCOCC1	0	14	-3	33	-7	-2	.	.	.	.	.
Cc1ccccc1C1CC(=O)Oc2cc(O)ccc21 (stereo unspecified)	.	-5	.	.	-12	-8	.	.	.	.	.
COc1cc(C(=O)COC(=O)c2ccc3c(c2)OCCO3)cc(OC)c1OC	.	.	.	.	-5	0	.	.	.	.	.
O=C(Nc1ccc(NC(=O)c2ccc3c(c2)OCCO3)cc1)c1ccccc1	-31	-9	5	-8	8	-10	.	.	.	.	.
C#CCNC(=O)c1csc([C@@H]2O[C@H](CO)[C@@H](O)[C@H]2O)n1	.	.	.	.	7	-3	.	.	.	.	.
O=C1C2CC=C(Cl)CC2C(=O)N1CCC[n+]1cccc2ccccc21 (stereo unspecified)	10	6	1	7	-26	-2	.	.	.	.	.
CCc1ccc(CN2CCC(n3nccc3NC(=O)Cc3ccccc3)CC2)o1	6	-5	7	.	-4	-6	.	.	.	.	.
O=S(=O)(Nc1c(O)ccc2ccccc12)c1cccc2ccccc12	-1	-14	-14	39	-150	13	.	.	.	.	.
CN1CCCCC1(C)C(=O)NCc1ccc(F)cc1 (stereo unspecified)	.	.	.	.	-4	5	.	.	.	.	.
Cc1ccn(CC(=O)N2CCCC(N3CCN(Cc4ccc5c(c4)OCO5)CC3)C2)n1 (stereo unspecified)	2	-4	1	-1	1	-5	.	.	.	.	.
Nc1ccc(N2CCCCC2)c2nonc12	90*	25	58*	4	80*	8	30	56*	20	-3	-3	SENP8 conf-2=70*
Cc1ccc(NC(=O)c2ccco2)nc1	.	.	.	.	16	-12	.	.	.	.	.
COc1ccc(NC(=O)Nc2cc(C)ccn2)cc1	.	.	.	.	24	-8	.	.	.	.	.
COc1cccc(NC(=S)/C(=C(\[O-])c2ccc(OC(F)F)cc2)[n+]2ccccc2)c1	53*	9	0	5	61*	4	9	41	1	19	5	SENP8 conf-2=70*
COc1ccc2c(c1)Cc1sc(NC(C)=O)nc1-2	81*	62*	73*	-5	67*	10	-8	52*	76*	54*	29	SENP8 conf-2=66*
CCOC(=O)c1sc(-c2ccccc2)cc1N	33	19	1	7	-265	22	.	.	.	.	.
CCc1ccc(NC(=S)Nc2cccc3cnccc23)cc1	92*	64*	83*	23	-165	50*	10	32	11	2	4	EBI2 antag conf=9;EBI2 ag=0;bGal counter=-3
O=C(c1cc2c(ccc3ccccc32)o1)N1CCCCC1	93*	91*	84*	-7	8	51*	90*	90*	99*	86*	89*	EBI2 antag conf=27;EBI2 ag=0;bGal counter=6
CC(C)c1nnc(SCC(=O)NC2CCCC2)n1C	-1	-8	-6	1	2	-1	.	.	.	.	.
CN(C)c1ccc(NC(=O)Oc2ccccc2)cc1	75*	4	36	39	44*	2	64*	61*	85*	81*	46	SENP8 conf-2=10
COc1cc(/C=N/Nc2ccc(Cl)c(C(=O)O)c2)ccc1OC(=O)c1ccc(F)cc1	9	-7	0	2	-20	-17	.	.	.	.	.
N#Cc1ccc(C(=O)Nc2ccc3ccccc3c2)cc1	29	72*	22	11	-8	60*	32	37	81*	59*	5	EBI2 antag conf=51*;EBI2 ag=3;bGal counter=1
CC(=O)N1CCN(C(=O)CCC(=O)O)CC1	-24	11	-1	-2	54*	-4	.	.	.	.	.	SENP8 conf-2=23
COc1cc2c(cc1OC)CN(Cc1cc(=O)oc3cc(C)c(C)cc13)CC2	25	-1	1	12	-377	-6	.	.	.	.	.
COCCNC(=O)C1CCCN(C(=O)/C=C/c2ccccc2)CC1 (stereo unspecified)	.	.	.	.	12	13	.	.	.	.	.
Cc1ccc(Nc2nc(-c3cccnc3)cs2)cc1C	74*	58*	55*	54*	4	49*	10	68*	88*	36	13	EBI2 antag conf=56*;EBI2 ag=2;bGal counter=2
CCOc1ccc2oc(C(=O)Nc3cc(C)ccn3)c(C)c2c1	93*	97*	90*	5	-220	43*	38	63*	76*	83*	22	EBI2 antag conf=10;EBI2 ag=-1;bGal counter=-10
CSCC[C@H](NC(=O)N1C[C@H]2C[C@@H](C1)c1cccc(=O)n1C2)C(=O)Nc1ccc(NC(C)=O)cc1	-4	1	-6	1	46*	1	.	.	.	.	.	SENP8 conf-2=9
CC(C)[C@H](Nc1ccc(C(F)(F)F)cc1[N+](=O)[O-])C(=O)O	-10	5	2	13	41*	2	.	.	.	.	.	SENP8 conf-2=22
CC(C)c1ccc2oc(-c3ccc(N)cc3)nc2c1	94*	93*	86*	35	-277	52*	94*	95*	100*	69*	94*	EBI2 antag conf=57*;EBI2 ag=0;bGal counter=-1

Screening results from PubChem BioAssay.
